A number with no mark means an inactive call. Records with an inconclusive call do not appear. Where a call stands in place of a potency, no number is given. Active and inactive are the calls of the source. Unless noted, the call rests on the fitted dose curve.
Columns and labels:
[1] = Nuclear factor erythroid 2-related factor 2/antioxidant responsive element (Nrf2/ARE) small molecule agonists: qHTS cell viability counter screen in human keratinocytes (AID 1919968; active means well fitted curve in the direction sought with a large enough effect in the repeat runs; an effect the other way counts as inactive or inconclusive; further: nearly all actives have a fitted effect of over 55% in size)
Outline: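 KeratinoSens HaCaT cells, 1,500/well, preincubated 5 h, then exposed to compounds in DMSO for 23 h at 37 C/5% CO2. Viability read as CellTiter-Fluor fluorescence after 1 h, in the same wells as the ARE-luciferase read.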

[2] = Nuclear factor erythroid 2-related factor 2/antioxidant responsive element (Nrf2/ARE) small molecule agonists: luciferase reporter gene qHTS assay in human keratinocytes (AID 1919969); further: nearly all actives have a fitted effect of over 35% in size
[3] = target: Gonadotropin-releasing hormone receptor (Homo sapiens) (UniProt P30968); assay: Human gonadotropin-releasing hormone receptor (GnRHR) small molecule agonists, calcium flux assay in GnRHR-HEK293 cells (AID 1920063); further: nearly all actives have a fitted effect of over 35% in size
Outline: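 HEK293 cells stably expressing human GnRHR were dye-loaded for 1 h at 37 C. Compound was added in agonist mode and fluorescence (Ex/Em 480/540) recorded kinetically for 3 min. Fifteen concentrations, triplicates.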

[4] = target: KiSS-1 receptor (Homo sapiens) (UniProt Q969F8); assay: Human kisspeptin (KISS1R) small molecule agonists, calcium flux assay in KISS1R-HEK293 cells (AID 1920064; active means well fitted curve in the direction sought with a large enough effect in the repeat runs; an effect the other way counts as inactive or inconclusive)
Outline: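 HEK293 cells stably expressing human KISS1R were loaded with calcium dye for 1 h at 37 C, then given compound; fluorescence (Ex/Em 480/540) was read kinetically for 3 min. Fifteen concentrations, triplicate.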

[5] = G protein-coupled receptor (GPCR) small molecule agonists, calcium flux assay: HEK293 wild type cell line counter screen (AID 1920065)
Outline: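 Wild-type HEK293 cells plated 18 h, loaded with calcium dye 1 h at 37 C, then compounds added in agonist mode (ATP as positive control). Kinetic fluorescence Ex/Em 480/540 recorded 3 min at 1 sec intervals; 15 concentrations, triplicate.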

[6] = p53 small molecule agonists, cell-based qHTS assay with rat liver microsomes (AID 1963578)
Outline: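 Agonist mode in p53RE-bla reporter cells, with compounds co-incubated 16 h at 37 C alongside 0.5 mg/mL rat liver microsomes and 0.5 mg/mL NADPH (final), followed by a 2 h LiveBLAzer detection step.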

[7] = p53 small molecule agonists, cell-based qHTS assay with human liver microsomes: qHTS cell viability counter screen (AID 1963579); further: nearly all actives have a fitted effect of over 45% in size
Outline: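 Metabolically activated exposure: compounds, human liver microsomes and NADPH (0.5 mg/mL final apiece) were added to p53RE-bla cells seeded 5 h earlier, left 16 h at 37 C, and then assessed for viability by CellTiter-Glo luminescence.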

[8] = p53 small molecule agonists, cell-based qHTS assay with rat liver microsomes: qHTS cell viability counter screen (AID 1963580); further: nearly all actives have a fitted effect of over 45% in size
Outline: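 p53RE-bla HCT-116 cells were exposed 16 h at 37 C to compounds with rat liver microsomes (0.5 mg/mL) and NADPH (0.5 mg/mL). Viability was measured in the same wells as ATP content by CellTiter-Glo luminescence.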

[9] = p53 small molecule agonists, cell-based qHTS assay: qHTS cell viability counter screen (AID 1963581); further: nearly all actives have a fitted effect of over 45% in size
Outline: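 p53RE-bla HCT-116 cells, compounds added 5 h after plating and incubated 16 h at 37 C. Cytotoxicity measured in the same wells as intracellular ATP by CellTiter-Glo luminescence after 30 min at room temperature.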

[10] = p53 small molecule agonists, cell-based qHTS assay (AID 1963582; active means well fitted activation curve with a large enough effect in the signal ratio in the repeat runs, not every such curve was filed as active; the % refers to the signal ratio)
Outline: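 p53RE-bla reporter cells, compounds added in DMSO after 5 h plating, incubated 16 h at 37 C. Beta-lactamase read via 2 h room-temperature LiveBLAzer B/G FRET substrate, fluorescence intensity.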

[11] = target: 5-hydroxytryptamine receptor 2A (Homo sapiens) (UniProt P28223); assay: 5-hydroxytryptamine receptor 2A (HTR2A) small molecule antagonists, cell-based qHTS assay (AID 1963586); further: nearly all actives have a fitted effect of over 45% in size
Outline: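 Antagonist-mode intracellular calcium assay: DOI (4 nM) added after 5 min compound pre-incubation at room temperature to dye-loaded HTR2A-CHO cells. Fluorescence followed for 3 min, sampled every second.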

[12] = target: Muscarinic acetylcholine receptor M1 (Homo sapiens) (UniProt P11229); assay: Cholinergic receptor muscarinic 1 (CHRM1) small molecule antagonists, cell-based qHTS assay (AID 1963588); further: nearly all actives have a fitted effect of over 40% in size; further: potency means the concentration at half of the fitted maximal effect
Outline: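 CHRM1-CHO calcium-flux assay, antagonist mode. Cells were seeded 18 h, dye-loaded 1 h at 37 C and given compound for 5 min at RT, then acetylcholine was added at 50nM. FDSS fluorescence was read 3 min; 15 concentrations, three runs.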

[13] = target: Muscarinic acetylcholine receptor M1 (Homo sapiens) (UniProt P11229); assay: Cholinergic receptor muscarinic 1 (CHRM1) small molecule agonists, cell-based qHTS assay (AID 1963589); further: nearly all actives have a fitted effect of over 35% in size
Outline: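 CHO cells stably expressing human CHRM1 were loaded with calcium dye for 1 h at 37 C, then compound was added in agonist mode. Intracellular calcium fluorescence was followed kinetically at 1 s intervals. Fifteen concentrations were tested in three independent runs.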

[14] = cAMP Responsive Elements (CRE) small molecule antagonists, cell-based qHTS assay (AID 1963591; active means well fitted inhibition curve with a large enough effect in the signal ratio in the repeat runs, not every such curve was filed as active; the % refers to the signal ratio)
Outline: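 CRE-bla HEK293T cells plated 18 h, then given compound plus NKH477 at 0.25 uM final for 3 h at 37C. Beta-lactamase reporter read with LiveBLAzer B/G FRET substrate after 2 h at room temperature.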

[15] = target: Beta-2 adrenergic receptor (Homo sapiens) (UniProt P07550); assay: Adrenergic beta2 receptor (ADRB2) small molecule antagonists, cell-based qHTS assay (AID 1963592); further: series mostly up to about 92 µM; nearly all actives have a fitted effect of over 50% in size
Outline: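 Cells (CHO, stable ADRB2 overexpression) incubated 18-20hr at 37C; compounds added from DMSO; agonist mix (1nM isoproterenol, 100uM IBMX, 25uM Ro-20-1724) added; 0.5hr RT; d2-cAMP and anti-cAMP-cryptate added; 1hr RT; 665/615 nm read.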

[16] = target: D(2) dopamine receptor (Homo sapiens) (UniProt P14416); assay: Dopamine D2 receptor (DRD2) small molecule agonists, cell-based qHTS assay (AID 1963594); further: nearly all actives have a fitted effect of over 35% in size
Outline: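 HEK293 cells stably expressing human DRD2, pre-treated with PDE inhibitor Ro20-1724 (0.1 mM final) and compound 10 min at room temperature, then stimulated with NKH477 (200nM […]) for 30 min. cAMP read by HTRF (665/620 nm).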

[17] = target: D(2) dopamine receptor (Homo sapiens) (UniProt P14416); assay: Dopamine D2 receptor (DRD2) small molecule antagonists, cell-based qHTS assay (AID 1963595; active means well fitted inhibition curve with a large enough effect in the signal ratio in the repeat runs, with a control signal flat; the % refers to the signal ratio)
Outline: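 Antagonism was scored as restored cAMP in HEK293-DRD2 cells. These cells were stimulated with 200 nM NKH477 and 12 nM quinpirole for 30 min at room temperature, in the presence of 0.1 mM Ro20-1724.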

[18] = cAMP Responsive Elements (CRE) small molecule agonists, cell-based qHTS assay (AID 1963590)
Outline: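 CRE-bla HEK 293T cells, 2,000/well in DMEM with 10% dialyzed FBS and 25 mM HEPES, pre-incubated 18 h at 37 C, then exposed to compound 3 h at 37 C. Beta-lactamase reporter read with LiveBLAzer B/G FRET substrate after 2 h at room temperature.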

[19] = target: 5-hydroxytryptamine receptor 2A (Homo sapiens) (UniProt P28223); assay: 5-hydroxytryptamine receptor 2A (HTR2A) small molecule agonists, cell-based qHTS assay (AID 1963587); further: nearly all actives have a fitted effect of over 30% in size
Outline: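 CHO cells stably expressing human HTR2A, plated 18 h, loaded with calcium dye 1 h at 37 C. Agonist mode: compounds added and intracellular calcium fluorescence recorded kinetically for 2 min at 1 sec intervals.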

Chain of Muscarinic acetylcholine receptor M1 (Homo sapiens) (P11229 whole entry, looked up): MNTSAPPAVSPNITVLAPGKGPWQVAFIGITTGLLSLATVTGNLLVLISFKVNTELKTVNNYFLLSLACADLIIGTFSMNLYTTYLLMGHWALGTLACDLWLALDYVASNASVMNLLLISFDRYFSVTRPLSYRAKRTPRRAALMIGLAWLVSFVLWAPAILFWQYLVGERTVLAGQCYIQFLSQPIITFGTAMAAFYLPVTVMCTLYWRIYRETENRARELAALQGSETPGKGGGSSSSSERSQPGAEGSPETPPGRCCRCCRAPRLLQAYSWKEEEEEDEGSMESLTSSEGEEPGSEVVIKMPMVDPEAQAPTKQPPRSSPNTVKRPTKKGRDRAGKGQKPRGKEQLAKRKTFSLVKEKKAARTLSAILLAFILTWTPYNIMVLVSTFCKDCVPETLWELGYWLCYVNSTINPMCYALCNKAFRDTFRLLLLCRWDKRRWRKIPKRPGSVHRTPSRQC
Chain of Beta-2 adrenergic receptor (Homo sapiens) (P07550 whole entry, looked up): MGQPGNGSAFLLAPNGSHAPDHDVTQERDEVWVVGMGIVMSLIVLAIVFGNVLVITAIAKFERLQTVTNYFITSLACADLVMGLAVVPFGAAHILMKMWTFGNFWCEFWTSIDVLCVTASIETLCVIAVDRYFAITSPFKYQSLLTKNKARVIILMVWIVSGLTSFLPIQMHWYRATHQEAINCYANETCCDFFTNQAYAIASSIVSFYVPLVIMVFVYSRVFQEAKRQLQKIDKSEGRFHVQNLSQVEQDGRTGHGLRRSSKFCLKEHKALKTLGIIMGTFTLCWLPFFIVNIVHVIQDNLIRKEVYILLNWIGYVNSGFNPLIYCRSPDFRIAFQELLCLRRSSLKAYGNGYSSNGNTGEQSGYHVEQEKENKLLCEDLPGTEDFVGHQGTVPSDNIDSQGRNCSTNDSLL
Chain of KiSS-1 receptor (Homo sapiens) (Q969F8 whole entry, looked up): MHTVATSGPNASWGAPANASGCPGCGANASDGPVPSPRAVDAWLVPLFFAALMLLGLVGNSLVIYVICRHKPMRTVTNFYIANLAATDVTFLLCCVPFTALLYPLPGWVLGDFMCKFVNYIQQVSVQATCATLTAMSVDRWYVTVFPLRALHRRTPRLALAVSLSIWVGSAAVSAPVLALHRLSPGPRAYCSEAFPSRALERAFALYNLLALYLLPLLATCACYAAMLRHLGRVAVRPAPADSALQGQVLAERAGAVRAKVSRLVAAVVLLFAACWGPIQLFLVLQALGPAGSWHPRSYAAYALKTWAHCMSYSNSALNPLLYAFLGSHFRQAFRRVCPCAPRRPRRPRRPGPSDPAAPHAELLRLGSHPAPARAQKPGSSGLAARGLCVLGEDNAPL
Chain of D(2) dopamine receptor (Homo sapiens) (P14416 whole entry, looked up): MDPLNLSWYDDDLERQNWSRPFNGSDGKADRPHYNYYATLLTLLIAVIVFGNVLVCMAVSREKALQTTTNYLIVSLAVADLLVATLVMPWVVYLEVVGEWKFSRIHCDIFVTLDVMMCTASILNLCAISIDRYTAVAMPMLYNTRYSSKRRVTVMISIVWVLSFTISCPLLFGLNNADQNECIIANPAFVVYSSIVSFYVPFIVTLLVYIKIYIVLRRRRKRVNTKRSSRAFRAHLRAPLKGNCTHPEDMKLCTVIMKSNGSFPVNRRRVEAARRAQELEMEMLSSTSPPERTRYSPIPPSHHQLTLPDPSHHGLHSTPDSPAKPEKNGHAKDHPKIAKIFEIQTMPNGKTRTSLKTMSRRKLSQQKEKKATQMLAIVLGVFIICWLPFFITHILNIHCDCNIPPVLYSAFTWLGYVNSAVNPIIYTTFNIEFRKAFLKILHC
Chain of Gonadotropin-releasing hormone receptor (Homo sapiens) (P30968 whole entry, looked up): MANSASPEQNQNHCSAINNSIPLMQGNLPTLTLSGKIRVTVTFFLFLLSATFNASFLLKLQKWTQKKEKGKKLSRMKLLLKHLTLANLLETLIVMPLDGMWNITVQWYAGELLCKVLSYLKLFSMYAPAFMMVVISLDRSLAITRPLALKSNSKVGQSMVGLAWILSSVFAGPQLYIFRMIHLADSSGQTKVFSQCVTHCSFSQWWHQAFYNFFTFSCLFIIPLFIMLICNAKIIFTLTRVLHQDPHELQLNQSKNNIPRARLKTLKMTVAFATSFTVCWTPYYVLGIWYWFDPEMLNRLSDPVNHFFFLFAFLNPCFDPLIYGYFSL
Chain of 5-hydroxytryptamine receptor 2A (Homo sapiens) (P28223 whole entry, looked up): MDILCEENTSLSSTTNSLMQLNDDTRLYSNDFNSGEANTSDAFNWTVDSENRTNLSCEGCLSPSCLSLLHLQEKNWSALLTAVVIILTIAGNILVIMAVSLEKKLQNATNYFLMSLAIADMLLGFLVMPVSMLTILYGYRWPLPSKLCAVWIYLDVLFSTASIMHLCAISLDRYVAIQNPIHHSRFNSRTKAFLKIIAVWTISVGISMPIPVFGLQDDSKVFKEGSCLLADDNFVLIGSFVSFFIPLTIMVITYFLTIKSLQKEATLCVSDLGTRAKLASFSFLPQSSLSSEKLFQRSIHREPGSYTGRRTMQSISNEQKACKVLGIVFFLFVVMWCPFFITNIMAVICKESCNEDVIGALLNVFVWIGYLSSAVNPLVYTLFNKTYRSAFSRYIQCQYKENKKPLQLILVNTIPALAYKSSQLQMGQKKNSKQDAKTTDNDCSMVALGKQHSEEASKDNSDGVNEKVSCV

| Structure (SMILES) | Potency [1] | Potency [2] | Potency [3] | outcome [4] | outcome [5] | Potency [6] | Potency [7] | Potency [8] | Potency [9] | Potency [10] | Potency [11] | Potency [12] | Potency [13] | Potency [14] | Potency [15] | Potency [16] | Potency [17] | Potency [18] | Potency [19] |
| --- | --- | --- | --- | --- | --- | --- | --- | --- | --- | --- | --- | --- | --- | --- | --- | --- | --- | --- | --- |
| O=Cc1c(Cl)cccc1Cl | inactive | inactive | inactive | inactive | inactive | inactive | inactive | inactive | inactive | inactive | inactive | inactive | inactive | inactive | inactive | inactive | inactive |  |  |
| COc1cc(CNC(=O)CCCC/C=C/C(C)C)ccc1O | inactive | inactive | inactive | inactive | inactive | inactive | inactive | inactive | inactive | inactive |  |  |  | inactive | inactive | inactive | inactive | inactive |  |
| CC(=O)OC(C)c1ccccc1 (stereo not drawn) | inactive | inactive | inactive | inactive | inactive | inactive | inactive | inactive | inactive |  | inactive | inactive | inactive |  |  | inactive | inactive | inactive | inactive |
| CC(=O)C1C(=O)C=C(C)OC1=O (stereo not drawn) | inactive | inactive | inactive | inactive | inactive | inactive | inactive | inactive | inactive | inactive | inactive |  | inactive | inactive |  | inactive | inactive | inactive | inactive |
| COc1ccc(C2C(=O)c3ccccc3C2=O)cc1 | inactive | inactive | inactive | inactive | inactive | inactive | inactive | inactive | inactive | inactive |  |  |  | inactive |  | inactive | inactive | inactive |  |
| CC(C(=O)O)c1ccc(-c2ccccc2)c(F)c1 (stereo not drawn) | inactive | inactive | inactive | inactive | inactive | inactive | inactive | inactive | inactive |  |  |  |  |  | inactive | inactive | inactive |  |  |
| O=C(O)Cc1ccc(-c2ccccc2)cc1 | inactive | inactive | inactive | inactive | inactive | inactive | inactive | inactive | inactive | inactive |  |  |  |  | inactive | inactive | inactive |  |  |
| CCCCCCCCCCCCCCCCCCO | inactive | inactive | inactive | inactive | inactive | inactive | inactive | inactive | inactive | inactive |  | inactive | inactive | inactive | inactive | inactive | inactive | inactive | inactive |
| Cc1ccsc1/C=C/C1=NCCCN1C | inactive | inactive | inactive | inactive | inactive | inactive | inactive | inactive | inactive |  |  | 3.3 nM (active) | inactive | inactive | inactive | inactive | inactive |  | inactive |

Reference: PubChem BioAssay (Tox21)
